# From PubChem BioAssay
# AmpC inh detg: inhibitors of E. coli AmpC beta-lactamase with detergent | P00811 | actives 0.041% (n = 370,000) | AmpC hydrolysis of nitrocefin, absorbance 480 nm, 0.01% Triton | Potency, µM (titrated, usually from 114 µM), actives largely listed as inhibitors | AID 485294; note: nearly all actives have a fitted effect of over 25% in size
#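 20 mM phosphate pH 7.0 + 0.01% (detergent screen) or 0.0001% Triton X-100; 5.3 nM AmpC reagent; cpd preinc 15 min RT; nitrocefin (800 uM stock) to start; A480 q20 s × 4 min; Activity was normalised to no-enzyme and no-compound control wells.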
# Giardia FBPA inh-1: Giardia lamblia aldolase inhibition; A8B2U2; purified Giardia FBPA; Potency, µM (titrated, usually from 59.6 µM), actives largely listed as inhibitors; actives 0.71% (n = 290,000); AID 2451; note: nearly all actives have a fitted effect of over 55% in size
#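 40 nM FBPA preincubated 10 min at RT with compound (up to 57.5 uM final), then substrate plus GAPDH/TPI/NAD/arsenate coupling and diaphorase/resazurin added. Fluorescence read after 20 min at RT, 525/598 nm.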
# SARS PLP yeast: blocks SARS-CoV papain-like protease in a yeast assay; S. cerevisiae expressing SARS-CoV PLpro, growth rescue; Potency, µM (doses to about 32.9 µM), most hits filed as activators; actives 0.19% (n = 330,000); calls by dose curve; note: nearly all actives have a fitted effect of over 55% in size
# AmpC inh no detg: blocks E. coli AmpC beta-lactamase in detergent-free assay. Potency, µM (top dose mostly 57.1 µM), most hits filed as inhibitors. actives 0.52% (n = 330,000). AmpC nitrocefin hydrolysis, absorbance 480 nm, 0.0001% Triton; note: nearly all actives have a fitted effect of over 20% in size
#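 20 mM phosphate pH 7.0 + 0.01% (detergent screen) or 0.0001% Triton X-100; 5.3 nM AmpC reagent; cpd preinc 15 min RT; nitrocefin (800 uM stock) to start; A480 q20 s × 4 min; Activity was normalised to no-enzyme and no-compound control wells.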
# Giardia growth: blocks growth of Giardia lamblia trophozoites; shares compounds with Giardia FBPA inh-1; Giardia lamblia trophozoite growth inhibition; Potency, µM (highest dose often 57.5 µM), usual class: inhibitors; AID 2785; actives 5% (n = 1,500);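 note: trophozoites exposed to compound for 48 h at 37 °C; nearly all actives have a fitted effect of over 70% in size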
# Mammalian tox: counter-screen for Giardia aldolase inhibitors: mammalian cell toxicity; shares compounds with Giardia FBPA inh-1; mammalian cell viability counter-screen, qHTS; Potency, µM (top dose mostly 57.5 µM), usual class: inhibitors; actives 4% (n = 1,500); AID 2786;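 note: Chinese hamster ovary cells used as mammalian cytotoxicity surrogate; viability measured as cellular ATP by luminescence; compound exposure lasted 48 h before reading; nearly all actives have a fitted effect of over 60% in size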
# Giardia FBPA inh-2: confirmation of Giardia fructose-bisphosphate aldolase inhibitors; AID 2787; Potency, µM (top dose mostly 57.5 µM), most hits filed as inhibitors; purified Giardia aldolase enzyme activity, qHTS; shares compounds with Giardia FBPA inh-1; actives 5% (n = 1,500); note: nearly all actives have a fitted effect of over 45% in size
# Rabbit FBPA inh: selectivity test for Giardia aldolase inhibitors: rabbit aldolase; actives 4% (n = 1,500); Potency, µM (series often up to 57.5 µM), hits mostly inhibitors; shares compounds with Giardia FBPA inh-1; Rabbit muscle FBPA enzyme inhibition, selectivity counter-screen; note: nearly all actives have a fitted effect of over 60% in size
# Target sequence (P00883 whole entry, looked up): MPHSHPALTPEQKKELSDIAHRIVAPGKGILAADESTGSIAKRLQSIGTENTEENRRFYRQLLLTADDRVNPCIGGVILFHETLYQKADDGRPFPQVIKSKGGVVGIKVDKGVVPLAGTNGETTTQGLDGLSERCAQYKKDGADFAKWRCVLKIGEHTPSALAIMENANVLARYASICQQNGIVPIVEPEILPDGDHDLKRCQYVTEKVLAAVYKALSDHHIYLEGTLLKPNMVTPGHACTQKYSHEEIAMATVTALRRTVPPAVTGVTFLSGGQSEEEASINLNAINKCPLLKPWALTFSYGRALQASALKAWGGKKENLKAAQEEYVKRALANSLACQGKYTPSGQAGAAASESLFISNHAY
# GAPDH counter: GAPDH inhibition flagged for Giardia aldolase hits; GAPDH coupling enzyme counterscreen, biochemical, qHTS; shares compounds with Giardia FBPA inh-1; Potency, µM (titrated, usually from 57.5 µM), most hits filed as inhibitors; actives 6% (n = 1,500); AID 2795; note: nearly all actives have a fitted effect of over 55% in size
# A number is an active result; 0 = inactive; ? = inconclusive; - = no result given; [ ] = dose if it differs, or a comment. Rows were chosen to be rich in hits. Some 1.1% of all compounds tested hit in one or more screens of this group. Unless noted, calls come from the whole dose curve; as a rule, active = well fitted curve in the direction sought with a large enough effect; inconclusive = small, poorly fitted or top-dose-only effect, or another doubt; inactive = no such curve, though single readings can be large; an effect the other way counts as inactive or inconclusive.
SMILES,AmpC inh detg,Giardia FBPA inh-1,SARS PLP yeast,AmpC inh no detg,Giardia growth,Mammalian tox,Giardia FBPA inh-2,Rabbit FBPA inh,GAPDH counter
O=C(C1=C(O)C(=O)N(c2nccs2)C1c1ccccc1)c1cc2ccccc2o1 (configuration not stated),0,16µM,0,0,0,0,0,0,0
Cc1ccccc1Nc1oc(-c2ccccc2)nc1-c1cccs1,-,0,-,-,-,-,-,-,-
Cc1cccc(OCCSc2nc(N)cc(N)n2)c1,0,15.8µM,0,0,0,0,0,0,0
O=C(NC(=S)Nc1ccccc1Br)c1cccnc1,0,6.3µM,0,0,?,0,0,0,0
COc1ccc(Nc2cc(C)c3ccc(O)cc3n2)cc1,0,0,0,0,0,0,?,?,?
Nc1c(-c2nc(-c3ccccc3)cs2)c2ccccn2c1C(=O)c1ccc2c(c1)OCO2,0,-,-,-,-,-,-,-,-
CCOc1ccc2[nH]c(S(=O)(=O)CC)nc2c1Cl,0,3.5µM,-,-,0,0,0,0,0
O=[N+]([O-])c1ccccc1C1Nc2cccc3cccc(c23)N1,0,?,0,0,10µM,0,?,0,?
O=C(Nc1nccc(-c2cccs2)n1)c1ccccc1Cl,0,7.92µM,0,0,0,0,25.1µM,25.1µM,15.8µM
Nc1ncnc2c1ncn2[C@@H]1O[C@H](CO)[C@H](O)[C@H]1O,-,0,-,-,-,-,-,-,-
CCOC(=O)Cc1csc(NC(=S)NC(=O)c2cccc([N+](=O)[O-])c2)n1,0,4.5µM,0,0,?,0,0,0,0
COc1ccccc1OCc1nn[nH]n1,?,32µM,0,0,?,0,0,0,0
CCN(C(=O)c1cnc(N2CCOCC2)c2ccccc12)c1cc(C)ccc1C,0,-,-,-,-,-,-,-,-
CC(=O)C(=O)O,-,0,-,-,-,-,-,-,-
Cc1ccc(C)c(N2CCN(Cc3csc(C)c3C)CC2)c1,0,-,-,-,-,-,-,-,-
CCN(CC)c1ccc(N)cc1S(=O)(=O)Nc1ccccc1OC,0,16µM,0,0,0[10.4 µM],0,0,0,0
CN1CCc2cccc3c2C1Cc1ccc(O)c(O)c1-3 (configuration not stated),?,14.1µM,0,0,0[10.4 µM],0,?,?,0
COC(=O)[C@@H](N)CS,0,16µM,0,0,0[10.4 µM],0,0,0,0
CC(C)(C)c1ccc(O)c(N=Cc2cc3c(cc2[N+](=O)[O-])OCO3)c1,0,0,0,0,-,-,-,-,-
C=CCN1CCc2cccc3c2[C@H]1Cc1ccc(O)c(O)c1-3,0,?,0,0,-,-,-,-,-
O=C(CCCN1C(=O)/C(=C/c2ccco2)SC1=S)Nc1cccc(C(=O)O)c1,0,16µM,0,0,0[10.4 µM],0,0,0,0
CC(=O)N1CCCc2cc(S(=O)(=O)N(C)CC(=O)Nc3ccc(C(C)C)cc3)ccc21,0,-,-,-,-,-,-,-,-
COc1ccc(C2=Nn3c(nnc3-c3cc(OC)ccc3OC)SC2)cc1,-,0,-,-,-,-,-,-,-
COC(=O)C(C(=O)OC)C1c2ccccc2C=C(C)N1C(=O)OC (configuration not stated),-,0[12.9 µM],-,-,-,-,-,-,-
COc1ccc(OC)c(-c2csc(NC(=O)c3ccc(F)cc3)n2)c1,0,22µM,0,0,0[10.4 µM],0,0,0,0
O=C(CSc1nc2c([nH]c3ccccc32)c(=O)n1-c1cccc(Cl)c1)c1ccccc1,0,-,-,-,-,-,-,-,-
O=C(CN1CCOCC1)N1CCCc2ccccc21,0,13µM,0,0,?,0,0,0,0
